# Measured values published in PubChem BioAssay AID1347056 (Sanford-Burnham Center for Chemical Genomics, 2019).
# Out of some 360,000 compounds screened, about 3,600 (1%) were called active.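 How the source made its calls: active means compounds whose plate-normalised and pattern-corrected inhibition of the luciferase reporter signal at the single screening dose is 50% or more; inactive means the rest.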 Only a selection was taken, and actives are over-represented in it overall.
# Experiment: inhibitors of TROY-driven NF-kB signaling, primary screen, Q293 LMP1-TROYcd cells, NF-kB luciferase, uHTS (AID 1347056)
# Details: Q293 LMP1-TROYcd NF-kB luciferase reporter, 4 h; at 10 µM; active compounds read high
row,Compound,inhibition
1,COc1ccc(C(C#N)=C2C=CC(=NO)c3ccccc32)cc1,69.6% (active)
2,O=C(NNc1ccccc1Cl)C(O)(c1cccc(C(F)(F)F)c1)c1cccc(C(F)(F)F)c1,54.1% (active)
3,OC[C@@H]1CN(Cc2cccs2)C[C@H](n2cnc3c(NC4CCCC4)ncnc32)O1,-12% (inactive)
4,NC(=O)C1CCN(C(=O)COc2ccc3c4c(c(=O)oc3c2)CCC4)CC1,-10.9% (inactive)
5,COC(=O)Cc1[nH]n(-c2nc3ccccc3s2)c(=O)c1C(C)=Nc1ccc(OC)cc1,54.6% (active)
6,CN1C(=O)CC(c2ccccc2)C1=O (stereo unspecified),0.86% (inactive)
7,CC(=O)c1ccc(NC(=O)C(C)OC(=O)c2ccc(NS(=O)(=O)c3ccc4[nH]c(=O)[nH]c4c3)cc2)cc1 (stereo unspecified),-12.5% (inactive)
8,O=C(Cn1[nH]c(=O)c2ccccc2c1=O)Nc1cccc(-c2nnc3n2CCCCC3)c1,18.8% (inactive)
9,COc1ccc(CNC(=O)C2CCN(S(=O)(=O)N3CCOCC3)CC2)cc1,7% (inactive)
10,CCCCSc1nnc2c(n1)OC=Nc1ccccc1-2,-39.1% (inactive)
11,COc1cccc2cc(C(=O)N(C)C)c(=O)oc12,11% (inactive)
12,N#Cc1c(-c2ccccc2)nc(SCc2cccc(C(F)(F)F)c2)[nH]c1=O,41.2% (inactive)
13,O=C(CN1CCOCC1)Nc1ccc(NC(=O)CN2CCOCC2)c(Cl)c1,-4.68% (inactive)
14,O=C(N[C@@H](Cc1c[nH]c2ccccc12)C(=O)O)OCC1c2ccccc2-c2ccccc21,-9.94% (inactive)
15,N#CC(C(N)=O)=C1CCC2(CC1)OCCCCO2,-8.85% (inactive)
16,CC1O[C@@H](OC2C(O)C(C)O[C@H](OC(=O)[C@]34CCC(C)(C)C[C@H]3C3=CCC5[C@@]6(C)CC(O)C(O[C@@H]7OC(CO)C(O)[C@@H](O)[C@@H]7O)[C@@](C)(C(=O)O)C6CC[C@@]5(C)[C@]3(CO)CC4)C2O[C@H]2OC(C)[C@@H](O[C@@H]3OCC(O[C@@H]4OC(CO)C(O)[C@H](O)C4O)[C@@H](O)[C@@H]3O)[C@H](O)C2O)C(O)C(O)C1O (stereo partly specified),5% (inactive)
17,Cc1cccc(NC(=S)NCc2ccc3[nH]c4c(c3c2)CCCC4)c1,63.8% (active)
18,COc1ccc(Nc2ncnc3ccc(Br)cc23)c(OC)c1,84.4% (active)
19,CN(C)S(=O)(=O)c1ccc(Oc2ccc(S(=O)(=O)N(C)C)cc2)cc1,-1.31% (inactive)

row,Compound,inhibition
1,COc1cccc2cc(C(=O)N3CCN(C(=O)c4ccccc4)CC3)c(=O)oc12,-10% (inactive)
2,O=[N+]([O-])c1ccc(N2CCN(S(=O)(=O)c3ccccc3)CC2)cc1N1CCc2ccccc2C1,-19.3% (inactive)
3,CCn1c(C(C)NC(=O)c2ccc(C)cc2)n[nH]c1=S (stereo unspecified),21.8% (inactive)
4,[O-][n+]1c2c(nn1-c1ccc(Cl)c(Cl)c1)-c1nonc1CC2,10.8% (inactive)
5,O=C(C1CCCN(S(=O)(=O)c2ccccc2)C1)N1CCN(c2ccc(F)cc2)CC1 (stereo unspecified),3.28% (inactive)
6,Cc1onc(-c2ccc(Cl)cc2)c1-c1ccnn1S(=O)(=O)c1ccc(Cl)cc1,-10.7% (inactive)
7,CC(=O)N1CCN(c2ccccc2NC(=S)NC(=O)c2cc3ccccc3o2)CC1,5.79% (inactive)
8,COC(c1ccccc1)(c1ccccc1)C(Oc1nc(C)cc(C)n1)C(=O)O (stereo unspecified),4.6% (inactive)
9,O=C1CSC(=O)N1CCOCCN1C(=O)CSC1=O,-11.1% (inactive)
10,OCC[C@H]1C[C@H](O)[C@@H](O)[C@]2(CCCCO2)O1,-23.7% (inactive)
11,Cc1cccc(NC(=O)/C=C/c2ccc3c(c2)OCO3)n1,-33.1% (inactive)
12,Cc1ccc(OCCCC(=O)Nc2ccc3c(c2)OCCO3)cc1,17.8% (inactive)
13,Cc1ccc(CNC(=O)C2(C(F)(F)F)C/C(=C\Cc3ccccc3)CCCO2)o1 (stereo unspecified),6.34% (inactive)
14,COC(=O)c1sccc1NC(=O)CSc1ccccc1NS(=O)(=O)c1cc(Cl)ccc1Cl,51.4% (active)
15,Cc1cc(C(=O)COc2ccccc2Cl)c(C)n1C1CC1,-42.6% (inactive)
16,CCCN(CCC)S(=O)(=O)c1cc2c(cc1Br)CCN2C(=O)CC,22.4% (inactive)
17,Cc1ccc(S(=O)(=O)N(C)C)cc1NC(=O)C(C)OC(=O)c1ccc2ccccc2n1 (stereo unspecified),-2.57% (inactive)
18,COc1cc(C(=O)OCC(=O)N(CC(C)C)C2CCS(=O)(=O)C2)ccc1OCC(C)C (stereo unspecified),6.44% (inactive)
19,S=C(NCc1ccco1)Nc1ccc2c(c1)OCCO2,8.28% (inactive)

row,Compound,inhibition
1,CCCCCCN1CCN(C2CN(Cc3cn(Cc4ccc(F)cc4)nn3)S(=O)(=O)C2)CC1 (stereo unspecified),0.62% (inactive)
2,CC(NC(=O)COC(=O)c1ccc2ccccc2n1)c1ccccc1 (stereo unspecified),-0.28% (inactive)
3,COc1ccccc1C(=O)NC(=S)Nc1ccccc1N1CCCCC1,50.5% (active)
4,COC(=O)c1ccc(C)c(NC(=O)C2CC(=O)N(C3CCCC(C)C3C)C2)c1 (stereo unspecified),-0.78% (inactive)
5,COc1ccc(C(=NN)c2ccc(OC)cc2)cc1,-42.8% (inactive)
6,CCOc1cccc(/C=C/c2ccc3ccccc3n2)c1OC(C)=O,33.9% (inactive)
7,OC[C@@H]1CN(Cc2ccc(F)cc2)C[C@H](n2cnc3c(NC4CCCC4)ncnc32)O1,-11.8% (inactive)
8,O=C1c2ccccc2S(=O)(=O)c2cc(N3CCN(c4ccccn4)CC3)ccc21,69.7% (active)
9,Cn1c(-c2ccc(C(F)(F)F)cc2)cc2onc(-c3ccccc3)c2c1=O,69.6% (active)
10,CCCNC(=O)C(=O)Nc1cc2c3c(c1)CCC(=O)N3CCC2,-5.66% (inactive)
11,COc1ccc(N(CC(=O)Nc2cc(OC)cc(OC)c2)S(=O)(=O)c2c(C)n[nH]c2C)cc1,-9.7% (inactive)
12,COc1ccccc1C(=O)c1ccccc1C(=O)c1ccccc1,9.22% (inactive)
13,Cc1[nH]c(=O)c(C(=O)/C=C/c2ccccc2)c2c1CCCC2,52% (active)
14,Cc1ccc(C(=O)OC(C)CN2CCOCC2)cc1 (stereo unspecified),-24.8% (inactive)
15,COCCCNC(=O)CNC(=S)N(Cc1cc(OC)c(OC)c(OC)c1)C1CCCC1,10.9% (inactive)
16,CCCCN1C(=O)C(=O)N(CC(=O)Nc2cccc(C(C)=O)c2)C1=O,-16.1% (inactive)
17,Cc1cc(Nc2cccc(C)c2C)n2ncnc2n1,3.52% (inactive)
18,C=CCSc1nsc(NC(=O)Nc2cccc(C(C)=O)c2)n1,55.9% (active)
